Assay outcomes as filed in PubChem BioAssay.
Sampled rows, rich in hits. Any-hit rate of the full collection: about 8%.
LASV entry inh = qHTS for Inhibitors of binding or entry into cells for Lassa Virus | Lassa virus pseudotype entry inhibition, cell reporter | Potency, µM (series often up to 37.9 µM), hits mostly inhibitors | hit rate 1.2% among 300,000 | AID 540256, 2011; calls by dose curve; tested in HEK293 cells; note: nearly all actives have a fitted effect of over 50% in size
HCV inhibitor = qHTS Assay for Inhibitors of Hepatitis C Virus (HCV); Huh7.5.1 HCVcc-Cre infection, luciferase reporter, 44 h; Potency, µM (series often up to 41.8 µM), hits mostly inhibitors; hit rate 3.4% among 340,000; AID 651820, 2012; active = well fitted inhibition curve with a large enough effect; inconclusive = small, poorly fitted or top-dose-only effect, or another doubt; inactive = no such curve, though single readings can be large or run the other way
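Antiviral activity was scored by luciferase reporter output from cells infected with HCVcc-Cre (~0.5 moi) in presence of compound, 44 h infection period, cells seeded 1,000/well 4 h prior.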
FMDV inh = High Throughput Screening for Foot and Mouth Disease Virus Antivirals | FMDV antiviral cell-based qHTS | AID 1159524, 2015 | hit rate 1.2% among 410,000 | Potency, µM (titrated, usually from 57.9 µM), usual class: inhibitors; calls by dose curve; tested in HEK293T cells; note: read-out not given here; nearly all actives have a fitted effect of over 45% in size
Marburg entry inh = qHTS for inhibitors of binding or entry into cells for Marburg Virus | Marburg virus pseudotyped entry inhibition, cell reporter | Potency, µM (top dose mostly 37.8 µM), most hits filed as inhibitors | hit rate 1.8% among 300,000 | AID 540276, 2011; calls by dose curve; tested in HEK293 cells
SARS PLP yeast = qHTS of Yeast-based Assay for SARS-CoV PLP; S. cerevisiae expressing SARS-CoV PLpro, growth rescue; Potency, µM (series often up to 32.9 µM), hits mostly activators; hit rate 0.19% among 330,000; AID 485353, 2010; calls by dose curve; note: nearly all actives have a fitted effect of over 55% in size
HCMV inh = qHTS Assay for inhibitors of the human cytomegalovirus (HCMV); HFF cells, HCMV-luciferase reporter, 72 h; hits give low values; activity change, negative = inhibition, % at 57.5 µM; hit rate 4.5% among 410,000; AID 1259415, 2018; in the data active = activity change below about -60%; inconclusive = no clear call, values can overlap the other calls; inactive = above about -39%
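Inhibition of viral replication was scored as loss of reporter luminescence in HFFs infected with HCMV-luciferase (MOI 1 PFU/cell) for 72 h; compounds tested at 2 doses, normalized to buffer and Salinomycin controls.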
A number is an active result; n = inactive; u = inconclusive; x = no result shown.

SMILES	LASV entry inh	HCV inhibitor	FMDV inh	Marburg entry inh	SARS PLP yeast	HCMV inh
COc1cccc(-n2ccnc2SCC(=O)Nc2ccccc2F)c1	n	n	n	u	n	n
COc1ccc2nc(NC(=O)c3cccs3)sc2c1	u	n	n	6.3µM	n	n
CC1(C)Cc2c(C#N)c(N3CCN(C(=O)c4ccccc4)CC3)nc(Cc3ccccc3)c2CO1	n	n	n	n	n	n
COCC(=O)OC/C(O)=C(\C#N)c1nc2ccccc2[nH]1	u	n	u	u	n	-99.2
COc1cc(OC)c(NC(=O)c2oc3ccc4c(c3c2C)C(=O)CC(C)(C)O4)cc1Cl	n	x	n	x	x	n
COc1ccc(NS(=O)(=O)c2ccc(NS(=O)(=O)c3ccc4c(c3)OCCO4)cc2)cc1	n	x	n	n	x	n
COc1ccccc1OCCn1cc(/C=N/NC(N)=S)c2ccccc21	x	8.9µM	u	x	n	u
N#Cc1ccccc1NC(=O)C(=O)NCC(c1cccnc1)N1CCN(c2ccccc2)CC1 (stereo not drawn)	n	x	n	x	x	n
O=C(O)c1ccc(-c2nc(-c3ccccc3)c(-c3cccs3)[nH]2)cc1	n	n	n	n	n	n
C=C(C)CSc1cc(C)nc2c(-c3ccccc3)c(C)nn12	x	u	n	x	n	-85
COc1ccc(S(=O)(=O)Oc2ccc3c(c2)O/C(=C\c2cccnc2)C3=O)cc1	n	u	n	n	n	-110
Fc1ccccc1C(NCCc1ccc(Cl)cc1)c1nnc(-c2ccccc2)o1 (stereo not drawn)	n	x	n	n	x	n
CCCCCCC1CC(CSC(=N)N)OC1=O (stereo not drawn)	n	n	n	n	n	n
COc1ccc(-c2cc(CCCC(=O)NCCc3cc(OC)ccc3OC)no2)cc1	n	10µM	u	u	n	n
CCOC(=O)c1cnc(-n2nc(C)cc2C)nc1NCCO	n	n	n	n	n	n
Cc1cccc(NC(c2nnc(-c3ccccc3)o2)c2ccc(F)cc2Cl)c1C (stereo not drawn)	n	x	n	x	x	n
COc1cccc(N2CCN(C(=O)c3[nH]c(C)c(C(C)=O)c3C)CC2)c1	n	u	n	u	n	n
CCc1cccc(CC)c1NC(=O)CSc1nc2ccc(N3C(=O)C4C(C3=O)[C@H]3C=C[C@@H]4C3)cc2s1 (stereo partly drawn)	n	u	u	n	n	-71.5
CCOc1ccc(C2C(=O)N(C3CCCCCC3)CC(=O)N2Cc2ccc(F)cc2)cc1OC (stereo not drawn)	n	x	n	x	x	u
CCN(c1ccccc1)S(=O)(=O)c1cc(C(=O)NCC(c2ccc(OC)cc2)N(C)C)ccc1C (stereo not drawn)	x	10µM	n	x	x	n
CCCc1c(C(=O)Nc2ccc(F)cc2C)cnn1-c1ccccc1	n	n	n	n	n	n
COc1ccc(CNC(=O)c2ccc3nc(CCc4ccccc4)oc3c2)cc1	u	x	n	x	x	n
O=c1c(-c2ccccc2)nc2cnc(Oc3ccccc3)nc2n1C[C@H]1CCCO1	x	x	n	x	x	x
CCN1CCCC1CN(Cc1cc2ccc(C)cc2[nH]c1=O)C(=S)Nc1ccccc1OC (stereo not drawn)	n	n	n	u	n	n
CC(C)(C)n1nnnc1C(c1cccs1)N(Cc1cccnc1)Cc1ccccc1Cl (stereo not drawn)	n	10µM	n	u	u	n
SMILES	LASV entry inh	HCV inhibitor	FMDV inh	Marburg entry inh	SARS PLP yeast	HCMV inh
CC(NC(=O)/C(C#N)=C/c1ccc([N+](=O)[O-])o1)c1ccccc1 (stereo not drawn)	u	u	28µM	u	n	-101
O=C1c2cccc(NCCNCCO)c2C(=O)c2cccc(NCCNCCO)c21	u	u	n	5µM	x	-99
COC(=O)N/N=C/c1ccccc1Cl	u	n	n	n	n	-75
Nc1nc(NCc2ccccc2)nc(-c2ccccc2)n1	n	10µM	x	n	n	n
Cc1ccc2occ(CC(=O)Nc3c(C(=O)Nc4ccc(Cl)cc4)oc4ccccc34)c2c1	n	x	n	n	x	n
COc1cccc(NC(=O)CSc2nc3ccccc3nc2N2CCCC2)c1	x	10µM	n	x	n	u
Cc1ccc(NC(=O)CSc2ncnc3ccccc23)cc1S(=O)(=O)N1CCCCC1	u	u	16µM	u	n	n
CC(C)C(C(=O)NC1CCCC1)N(CC1CCCO1)C(=O)CNS(=O)(=O)c1ccc(F)cc1 (stereo not drawn)	n	n	n	n	n	n
O=[N+]([O-])c1cc(C(F)(F)F)ccc1Cl	x	u	n	x	n	-69
COc1ccc2cc(-c3c(-c4ccncc4)nc(-c4ccc(S(C)(=O)=O)cc4C)n3C)ccc2c1	7.9µM	x	x	x	x	x
CN=c1scc(-c2cccs2)n1/N=C/c1ccc(O)c(O)c1O	u	n	10µM	u	n	n
COc1cc(C2Nc3ccc4ncccc4c3C3=C2C(=O)CC(C)(C)C3)cc(OC)c1O (stereo not drawn)	n	n	n	n	n	-83
CCOC(=O)N1CCN(C(=O)CSCC(=O)Nc2nc(-c3cccs3)cs2)CC1	n	12.6µM	14.1µM	n	n	n
COc1cccc(CNc2cc(CSc3ccc(Cl)cc3)nc(C)n2)c1	u	u	13µM	n	n	x
CCOc1ccc(C(=O)Nc2ccc3c(c2)N(C(C)=O)CCC3)cc1OCC	n	x	n	x	x	n
O=S(=O)(NCc1ccccc1)c1ccc(S(=O)(=O)NCC2CCCO2)cc1 (stereo not drawn)	n	n	n	n	n	n
Oc1cccc(C(O)CNCc2ccc(-c3ccccc3)cc2)c1 (stereo not drawn)	u	u	n	u	n	-62
Cc1ccc(-c2nnc(N3CCN(C(=O)COc4cccc(C)c4)CC3)c3ccccc23)cc1	u	u	25µM	u	n	n
CC(=NCc1ccc2c(c1)OCO2)c1c(O)n(C)c(=O)n(C)c1=O	n	n	n	n	n	n
O=C(CCCC(=O)NN=Cc1ccccc1Cl)NN=Cc1ccccc1Cl	n	n	n	n	x	n
Cc1cccc(Nc2nc(-c3ccccc3)nc3ccccc23)c1	n	x	n	x	x	n
Cc1ccc(CN2CCC(=O)N(Cc3ccccn3)CC2)c(C)c1	x	x	n	x	x	x
Oc1ccc(Br)cc1-c1nc2cnccn2c1NC1CCCC1	n	11.2µM	u	u	n	u
CC1(c2ccccc2)NC(=O)N(CC(=O)Nc2ccc(C(N)=O)cc2)C1=O (stereo not drawn)	n	n	n	n	n	-62
Cc1ccc(NC(=O)COc2ccccc2C#N)cc1S(=O)(=O)N1CCCCCC1	x	10µM	u	x	n	n
CC(=O)c1ccccc1NC(C(=O)NC(C)(C)CC(C)(C)C)C1CC1 (stereo not drawn)	x	x	x	x	x	n
